SMILES strings stand for the structures.

Experimental findings from publication PMC5540273 (PLoS ONE, 2017) are described below.

Among the test systems are PIKFYVE; PIM1; PIM2; PIM3; PIP5K1A; PIP5K1C; PIP5K2B; PKMYT1; PKN1; PKN2; PLK1; PLK2; PLK3; PLK4; PRKCD; PRKCE; PRKCH.
Holding throughout (details): concentration: 1 μM, replicates: in singlicate; n = 1
For another test, the system named is T1, PIP5K2C.
T1 construct: gene PIP4K2C

For a further test, the system named is T2, PKAC-alpha.
T2 construct: gene PRKACA

A further test deals with T3, PKAC-beta.
T3 construct: gene PRKACB
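Further: KINOMEscan kinase panel screen.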

For `NCC(NC(=O)c1cc(-c2cn[nH]c2)c(-c2ccnc3[nH]ccc23)s1)c1ccccc1.O=C(O)C(F)(F)F.O=C(O)C(F)(F)F` (stereo not drawn) [GSK1325775], the “%Inh” value was found to be 0% in the test on PIKFYVE; 39% in the test with PIM1; 16% in the test on PIM2; 41% in the test on PIM3; 50% in the test with PIP5K1A; 80% in the test with PIP5K1C. Moreover, the “%Inh” value came to 71% with PIP5K2B; 49% in the test on PIP5K2C; 98.7% in the test on PKAC-alpha; 98% in the test with PKAC-beta; 0% in the test with PKMYT1; 52% in the test on PKN1. Further, the “%Inh” value with PKN2 came to 66%; in the test with PLK1 it was 14%; in the test with PLK2 it was 5%; with PLK3, 14%; with PLK4, 29%; in the test with PRKCD, 99.8%. Moreover, the “%Inh” value in the test on PRKCE turned out to be 98.7%; in the test on PRKCH, 95.1%.
Consider `Cc1nnc(-c2ccc3ncc(-c4ccc(S(C)=O)cc4)n3c2)o1` (stereo not drawn), for which the “%Inh” value with PIKFYVE was determined as 0%; with PIM1 it was 0%; in the test with PIM2, 2%; in the test with PIM3, 0%; with PIP5K1A, 2%; in the test with PIP5K1C, 0%. In addition, the “%Inh” value with PIP5K2B stood at 39%; in the test on PIP5K2C, 0%; in the test on PKAC-alpha, 2%; in the test with PKAC-beta, 8%; with PKMYT1, 3%; in the test with PKN1 it was 0%. The “%Inh” value was 0% with PKN2; 0% in the test with PLK1; 11% in the test on PLK2; 12% with PLK3; 0% with PLK4; 14% in the test with PRKCD. Also, the “%Inh” value in the test on PRKCE and in the test with PRKCH was 0% in each case.
For `COC(=O)Nc1nc2cc(Oc3ccc(NC(=O)Nc4cc(F)ccc4F)cc3)ccc2[nH]1.Cl` [GW701424], the “%Inh” value with PIKFYVE came out at 31%; with PIM1 it was 13%; with PIM2 it was 0%; in the test with PIM3 it was 2%; with PIP5K1A, 41%; with PIP5K1C it was 9%. Besides, the “%Inh” value in the test on PIP5K2B is 14%; in the test with PIP5K2C it was 40%; with PKAC-alpha, 0%; with PKAC-beta, 0%; in the test with PKMYT1 it was 0%; with PKN1 it was 0%. Further, the “%Inh” value with PKN2, in the test on PLK1, in the test with PLK2, with PLK3, in the test with PLK4 and with PRKCD was 0% each time. For the same molecule, the “%Inh” value came to 12% with PRKCE and 5% in the test with PRKCH.
Regarding `C[C@@H](Oc1cc(-n2cnc3ccc(NC(=O)NC(C)(C)C)cc32)sc1C(N)=O)c1ccccc1Cl` [GSK346294], the “%Inh” value in the test with PIKFYVE worked out at 37%; in the test on PIM1, 17%; in the test with PIM2, 0%; in the test on PIM3, 0%; with PIP5K1A it was 35%; in the test on PIP5K1C, 48%. Further, the “%Inh” value is recorded as 10% in the test on PIP5K2B; 42% with PIP5K2C; 4% with PKAC-alpha; 0% in the test with PKAC-beta; 5% in the test on PKMYT1; 0% in the test with PKN1. Also, the “%Inh” value was 0% in the test with PKN2; 99.9% in the test with PLK1; 96% with PLK2; 87% with PLK3; 0% in the test on PLK4; 5% with PRKCD. Besides, the “%Inh” value in the test with PRKCE is listed as 19%; in the test with PRKCH, 21%.
Consider `CN1c2ccc(CNc3ccc(F)cc3)cc2-c2c(cnn2C)S1(=O)=O`, for which the “%Inh” value with PIKFYVE was determined as 17%; in the test on PIM1, 0%; in the test with PIM2 it was 14%; in the test with PIM3, 5%; with PIP5K1A, 5%; in the test on PIP5K1C it was 23%. Also, the “%Inh” value in the test with PIP5K2B stood at 0%; with PIP5K2C, 24%; in the test on PKAC-alpha it was 5%; with PKAC-beta it was 0%; in the test with PKMYT1, 0%; in the test with PKN1, 0%. In addition, the “%Inh” value in the test with PKN2 was found to be 0%; with PLK1, 11%; in the test on PLK2, 15%; with PLK3 it was 11%; with PLK4, 0%; in the test with PRKCD, 0%. Besides, the “%Inh” value is recorded as 5% with PRKCE and 0% with PRKCH.
Take `COc1cc2c(cc1OCCN1CCN(C)CC1)ncc1c3ccc(C#N)cc3[nH]c21`: the “%Inh” value with PIKFYVE was found to be 64%; in the test with PIM1, 34%; in the test on PIM2 it was 90.9%; in the test with PIM3, 63%; in the test on PIP5K1A it was 57%; in the test with PIP5K1C, 55%. Moreover, the “%Inh” value with PIP5K2B stood at 94.8%; in the test on PIP5K2C, 35%; with PKAC-alpha, 0%; with PKAC-beta, 0%; in the test with PKMYT1 it was 0%; with PKN1, 56%. For the same molecule, the “%Inh” value is 25% in the test on PKN2; 0% with PLK1; 16% in the test on PLK2; 16% with PLK3; 0% in the test on PLK4; 1% in the test with PRKCD. Also, the “%Inh” value with PRKCE and with PRKCH was 0% throughout.
For the molecule `NS(=O)(=O)c1cccc(-c2ccc3ncc(N4CCOCC4)nc3c2)c1` [GSK1535721], the “%Inh” value in the test with PIKFYVE came to 11%; with PIM1, 14%; in the test on PIM2 it was 0%; with PIM3 it was 0%; in the test with PIP5K1A it was 0%; with PIP5K1C, 48%. For the same molecule, the “%Inh” value with PIP5K2B came to 11%; in the test with PIP5K2C, 75%; with PKAC-alpha it was 0%; in the test with PKAC-beta, 0%; in the test on PKMYT1, 1%; with PKN1, 0%. Besides, the “%Inh” value in the test on PKN2 turned out to be 0%; with PLK1, 0%; in the test with PLK2 it was 0%; in the test on PLK3 it was 5%; in the test with PLK4, 15%; in the test on PRKCD, 4%. Moreover, the “%Inh” value in the test with PRKCE turned out to be 1%; with PRKCH it was 8%.
Regarding `O=C(NCCCN1CCOCC1)c1cccc(Nc2nccc(Nc3ccc(Oc4ccccc4)cc3)n2)c1` [GW663929], the “%Inh” value in the test with PIKFYVE is listed as 37%; in the test with PIM1, 22%; with PIM2, 0%; in the test on PIM3, 4%; with PIP5K1A it was 18%; in the test on PIP5K1C it was 0%. Further, the “%Inh” value in the test with PIP5K2B was 0%; with PIP5K2C, 83%; in the test with PKAC-alpha, 4%; in the test with PKAC-beta, 0%; in the test with PKMYT1, 0%; with PKN1, 16%. Also, the “%Inh” value in the test on PKN2 is 0%; in the test on PLK1 it was 0%; in the test on PLK2 it was 0%; with PLK3 it was 4%; with PLK4 it was 17%; in the test on PRKCD it was 0%. Further, the “%Inh” value in the test on PRKCE is given as 4%; in the test with PRKCH it was 0%.
Turning to `Cc1nnc(-c2ccc(C)c(-c3ccc(C(=O)Nc4ccc(NS(C)(=O)=O)cc4)cc3)c2)o1` [GW702865], the “%Inh” value stood at 4% with PIKFYVE; 0% with PIM1; 0% in the test with PIM2; 0% with PIM3; 52% in the test with PIP5K1A; 26% in the test with PIP5K1C. In addition, the “%Inh” value with PIP5K2B was found to be 17%; in the test on PIP5K2C, 18%; in the test on PKAC-alpha, 0%; in the test on PKAC-beta, 0%; in the test with PKMYT1 it was 0%; in the test on PKN1, 28%. The “%Inh” value with PKN2 is reported as 15%; with PLK1 it was 0%; with PLK2, 0%; with PLK3 it was 7%; in the test on PLK4 it was 6%; with PRKCD, 0%. The “%Inh” value in the test on PRKCE and in the test on PRKCH was 0% each time.
